Results as given in PubChem BioAssay (EPA / NIEHS).
Where “and” joins values, the source holds several entries; their conditions need not be identical. Equal values may be shown once. The source holds several records for some structures; these can differ, active in one and inactive in another. Calls of active or inactive are those of the source. How the source made its calls: active means hit-call score of the fitted dose curve at least 0.9, where 1 is the maximum; inactive means score below 0.9.

Test: BSK_LPS_SRB: Viability Assessment in the BioMAP Diversity Plus: LPS Assay (AID 2283079);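 further: measured one day after compound addition; fitted in both directions against DMSO so loss or gain of signal counts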
Details: primary human HUVEC with PBMC
Description: BSK_LPS is a cell-based, multiplexed-readout assay that uses umbilical vein endothelium and peripheral blood mononuclear cells, a human vascular primary cell co-culture, with measurements taken at 24 hours after chemical dosing in a 96-well plate.BSK_LPS_SRB is an assay component measured in the BSK_LPS assay. It measures 0.1% sulforhodamine related to cell death using Sulforhodamine staining technology.Data from the assay component BSK_LPS_SRB was analyzed into 1 assay endpoint. This assay endpoint, BSK_LPS_SRB, was analyzed with bidirectional fitting relative to DMSO as the negative control and baseline of activity. Using a type of viability reporter, gain or loss-of-signal activity can be used to understand changes in the signaling. Furthermore, this assay endpoint can be referred to as a primary readout, because this assay has produced multiple assay endpoints where this one serves a signaling function. To generalize the intended target to other relatable targets, this assay endpoint is annotated to the cell morphology intended target family, where the subfamily is cell conformation.
The levels of cell surface (or secreted, indicated by the prefix "s") biomarker endpoints were measured by ELISA. Overt cytotoxicity to cells in confluent adherent cultures (all systems other than the BT system) was assessed by measuring total protein levels using sulforhodamine B (SRB) staining in parallel cultures at the time of biomarker measurements, indicated as SRB endpoints. For proliferation assays for adherent cell types, individual cell types are cultured at sub-confluence and relative cell numbers quantified by SRB staining at time points optimized for each system (48 h: 3C and CASM3C systems; 72 h: BT and HDF3CGF systems; 96 h: SAg system). SRB was performed by staining cells with 0.1% SRB after fixation with 10% TCA and reading wells at 560 nm.Viability and proliferation of PBMC (T cells) was quantified by Alamar Blue reduction for the SAg and BT systems. For PBMC viability (referred to as PBMC Cytotoxicity within the assay endpoint names), cells were plated (75,000/well in a 96-well plate) and then chemical samples added for 1 h before addition of activators, SEB and TSST-1 (20 ng/mL final concentration each). Cells were incubated for 90 h. Then, Alamar Blue (20 uL/well) (Invitrogen, Cat DAL1100) was added for 6 h, and the plates were read with a fluorescence microplate reader at 546/580 nm (excitation/emission). For PBMC proliferation, cells were plated and activated as above but incubated for only 16 h prior to addition of Alamar Blue. Plates were read after 6 h.

| SMILES | outcome | AC50 |
| --- | --- | --- |
| CO[Si](OC)(c1ccccc1)c1ccccc1 | inactive |  |
| C=CC(F)(F)C(F)(F)C(F)(F)C(F)(F)C(F)(F)C(F)(F)C(F)(F)C(F)(F)F | inactive |  |
| O=C(O)C(F)(OC(F)(F)C(F)(OC(F)(F)C(F)(OC(F)(F)C(F)(F)C(F)(F)F)C(F)(F)F)C(F)(F)F)C(F)(F)F (stereo not given) | inactive |  |
| N=C(N)C(F)(F)C(F)(F)C(F)(F)C(F)(F)C(F)(F)C(F)(F)C(F)(F)F | inactive | 55.1 µM (active) |
| FC(F)(F)C(F)(F)C(F)(F)C(F)(F)C(F)(F)C(F)(F)CCS | inactive |  |
| O=C(O)C(F)(F)C(F)(F)C(F)(F)C(F)(F)C(F)(F)C(F)(F)C(F)(F)C(F)(F)Cl |  | 48.4 µM (active) and 47.2 µM (active) |
| CCO[Si](CCC(F)(F)C(F)(F)C(F)(F)C(F)(F)C(F)(F)C(F)(F)F)(OCC)OCC | inactive |  |
| Cc1ccc(S(=O)(=O)OCC(F)(F)C(F)(F)C(F)(F)C(F)(F)C(F)(F)C(F)F)cc1 | inactive |  |
| C=CC(=O)OCC(F)(F)C(F)(F)C(F)(F)C(F)(F)C(F)(F)C(F)(F)C(F)(F)F | inactive |  |
| OCC(F)(F)C(F)(F)C(F)(F)F | inactive |  |
| CCCCCCOC(=O)c1ccccc1O |  | 43.2 µM (active) and 42.1 µM (active) |
| Nc1ccc([N+](=O)[O-])cc1O | inactive |  |
| CCCCCCCOC(=O)c1ccccc1C(=O)OCCCCCCC | inactive |  |
| CC(=O)Nc1ccc(N=Nc2cc(C)ccc2O)cc1 | inactive |  |
| O=C(O)C(F)(F)C(F)(F)C(F)(F)C(F)(F)C(F)(F)C(F)(F)C(F)(F)C(F)(F)C(F)(F)C(F)(F)C(F)(F)C(F)(F)C(F)(F)F | inactive |  |
| O=C(O)C(F)(F)C(F)(F)F | inactive |  |
| O=C(O)C=C(C(F)(F)F)C(F)(F)F | inactive |  |
| O=C(O)C(F)(F)C(F)(F)C(F)(F)C(F)(F)F | inactive |  |
| FC(F)(F)C(F)(F)C(F)(F)C(F)(F)C(F)(F)C(F)(F)CC1CO1 (stereo not given) | inactive |  |

| SMILES | outcome | AC50 |
| --- | --- | --- |
| CCN(CC)c1ccc2c(C)cc(=O)oc2c1 | inactive |  |
| O=S(=O)(O)C(F)(F)C(F)(F)C(F)(F)C(F)(F)C(F)(F)C(F)(F)C(F)(F)F | inactive |  |
| FC(F)(F)C(F)(F)C(F)(F)C(F)(F)CCI | inactive |  |
| FC(F)(F)C(F)(F)C(F)(F)C(F)(F)C(F)(F)C(F)(F)C(F)(F)Br | inactive |  |
| CCCCNc1ccccc1 | inactive |  |
| C=CC(F)(F)C(F)(F)C(F)(F)C(F)(F)C(F)(F)C(F)(F)C(F)(F)C(F)(F)C=C | inactive |  |
| C=C(C)C(=O)OCC(F)(F)C(F)(F)C(F)(F)C(F)(F)C(F)(F)C(F)(F)C(F)(F)F | inactive |  |
| O=S(=O)(OCCOC(F)(F)F)C(F)(F)F | inactive |  |
| C=CC/C=C/C/C=C/C/C=C/C | inactive |  |
| Oc1ccc(Nc2ccccc2)cc1 | inactive |  |
| FC(F)(F)C(F)(F)C(F)(F)N(C(F)(F)C(F)(F)C(F)(F)F)C(F)(F)C(F)(F)C(F)(F)F | inactive |  |
| O=C(CC(=O)C(F)(F)C(F)(F)F)C(F)(F)F | inactive |  |
| CCCCCCCCCCCCCCCC[N+](C)(C)Cc1ccccc1 |  | 5.2 µM (active) |
| O=C(Cl)C(F)(F)C(F)(F)C(F)(F)C(F)(F)C(F)(F)C(F)(F)C(F)(F)C(F)(F)F | inactive | 44.7 µM (active) and 42.3 µM (active) |
| CCCCCCCCC(F)(F)C(F)(F)C(F)(F)C(F)(F)C(F)(F)C(F)(F)F | inactive |  |
| CCCCCCC(C)OC(=O)CCCCC(=O)OC(C)CCCCCC (stereo not given) | inactive |  |
| OCC(F)(F)C(F)(F)C(F)(F)C(F)(F)C(F)(F)C(F)F | inactive |  |
| CC(CCl)OP(=O)(OC(C)CCl)OC(C)CCl (stereo not given) | inactive |  |
| O=C(O)C(F)(OC(F)(F)C(F)(OC(F)(F)C(F)(F)C(F)(F)F)C(F)(F)F)C(F)(F)F (stereo not given) | inactive |  |
